In the library only some 8% were active in any assay of this set; here they are far more common.
SARS PLP yeast – blocks SARS-CoV papain-like protease in a yeast assay; Potency, µM (top dose mostly 32.9 µM), hits mostly activators; S. cerevisiae expressing SARS-CoV PLpro, growth rescue; AID 485353; 330,000 compounds, 0.19% hits; calls by dose curve; also: nearly all actives have a fitted effect of over 55% in size
LASV entry inh – Lassa virus entry inhibition; Lassa virus pseudotype entry inhibition, cell reporter; Potency, µM (series often up to 37.9 µM), most hits filed as inhibitors; 300,000 compounds, 1.2% hits; calls by dose curve; tested in HEK293 cells; also: nearly all actives have a fitted effect of over 50% in size
MARV entry inh – blocks Marburg virus binding to or entry into cells. Marburg virus pseudotyped entry inhibition, cell reporter. Potency, µM (titrated, usually from 37.8 µM), most hits filed as inhibitors. 300,000 compounds, 1.8% hits; calls by dose curve; tested in HEK293 cells
FMDV inh – antivirals against foot and mouth disease virus; FMDV antiviral cell-based qHTS; Potency, µM (titrated, usually from 57.9 µM), most hits filed as inhibitors; 410,000 compounds, 1.2% hits; AID 1159524; calls by dose curve; tested in HEK293T cells; also: read-out not given here; nearly all actives have a fitted effect of over 45% in size
HCV inhibitor – inhibitors of hepatitis C virus infection; Potency, µM (highest dose often 41.8 µM), hits mostly inhibitors; Huh7.5.1 HCVcc-Cre infection, luciferase reporter, 44 h; 340,000 compounds, 3.4% hits; AID 651820; active = well fitted inhibition curve with a large enough effect; inconclusive = small, poorly fitted or top-dose-only effect, or another doubt; inactive = no such curve, though single readings can be large or run the other way
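Seed cells (1,000/well) for 4 h; treat with compound and infect with HCVcc-Cre, moi about 0.5. Incubate 44 h, then detect luciferase activity.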
HCMV inh – inhibitors of human cytomegalovirus. HFF cells, HCMV-luciferase reporter, 72 h; active compounds read low. activity change, negative = inhibition, % at 57.5 µM. 410,000 compounds, 4.5% hits; in the data active = activity change below about -60%; inconclusive = no clear call, values can overlap the other calls; inactive = above about -39%
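Screen run at 2 compound doses on HFFs infected with reporter HCMV, MOI 1 PFU/cell. Luciferase activity from cell lysates at 72 h post infection gave inhibition relative to buffer-only and Salinomycin wells.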
Large screens that a line does not name were inactive.

O=C(CCn1c(=O)c2ccccc2n(CC(=O)Nc2cccc(F)c2)c1=O)NCCc1ccccc1	none (no result: SARS PLP yeast, HCV inhibitor)
Cc1c(/C=N/NC(=O)C(NC(=O)c2ccc3c(c2)OCO3)C(C)C)c2ccccc2n1C (centres undefined)	LASV entry inh inconclusive, MARV entry inh inconclusive, HCV inhibitor 11.2µM, HCMV inh -80.2
COc1ccc(C2c3c(-c4ccc(F)cc4)n[nH]c3C(=O)N2c2ccccc2)cc1OC (centres undefined)	LASV entry inh inconclusive, FMDV inh inconclusive (no result: SARS PLP yeast, HCV inhibitor)
CCc1ccc(CNC(=O)c2ccc(-n3c(C)cc4c3CCC(C)C4)cc2)cc1 (centres undefined)	LASV entry inh inconclusive, HCMV inh inconclusive (no result: SARS PLP yeast, MARV entry inh, HCV inhibitor)
COc1cccc(CNC(=O)CSc2nnc3c(n2)[nH]c2ccccc23)c1	MARV entry inh inconclusive, FMDV inh inconclusive, HCV inhibitor 10µM (no result: LASV entry inh)
Cc1ccc(C)c(NC(=O)C(=O)NCCc2csc3nc(-c4ccccc4C)nn23)c1	FMDV inh 22µM, HCMV inh -68 (no result: SARS PLP yeast, MARV entry inh, HCV inhibitor)
Cc1nc2ccccc2n1CC(=O)NCc1ccccc1	MARV entry inh inconclusive, FMDV inh inconclusive, HCMV inh -79
CCc1cccc(NC(=O)CCc2c(C)nc3c(c2C)c(=O)n(C)c(=O)n3C)c1	LASV entry inh inconclusive, FMDV inh inconclusive (no result: SARS PLP yeast, HCV inhibitor)
CC[C@]12c3[nH]c4ccc(OC)cc4c3CCN1C(=O)C(CC(=O)NC/C=C(\C)CCC=C(C)C)C[C@@H]2C(=O)N1CCN(C(=O)C2CC2)CC1 (some centres undefined)	HCV inhibitor inconclusive (no result: LASV entry inh)
Cc1c(C(=O)NC2CCN(Cc3ccccc3)C2)oc2ccc(Br)cc12 (centres undefined)	LASV entry inh inconclusive, MARV entry inh inconclusive, HCV inhibitor inconclusive
CC(=O)N1CCN(c2ccc(OCC3CO[C@@](Cn4ccnc4)(c4ccc(Cl)cc4Cl)O3)cc2)CC1 (some centres undefined)	FMDV inh 25µM (no result: SARS PLP yeast, LASV entry inh, MARV entry inh, HCV inhibitor, HCMV inh)
Cc1ccc2ccc(C(Nc3ccccc3)c3ccc(F)cc3)c(O)c2n1 (centres undefined)	HCMV inh -61 (no result: SARS PLP yeast, LASV entry inh, MARV entry inh, HCV inhibitor)
S=C(NCc1ccccc1Cl)Nc1ccccc1Cl	none (no result: LASV entry inh, MARV entry inh)
O=C(NCCc1ccccc1)c1ccccc1Cl	LASV entry inh inconclusive, MARV entry inh 11µM
Fc1ccc(CNc2nc(-c3ccco3)cc(C(F)(F)F)n2)cc1	MARV entry inh 9.2µM, HCV inhibitor inconclusive
O=C(NC1=NCCS1)c1ccccc1Cl	LASV entry inh inconclusive, MARV entry inh inconclusive
CCN(CC)S(=O)(=O)c1cc(NC(=O)Cc2n[nH]c(=O)c3ccccc23)ccc1C	LASV entry inh inconclusive, MARV entry inh inconclusive, HCV inhibitor inconclusive, HCMV inh inconclusive
COc1ccc(Nc2nccc3c2cc(-c2cccc(F)c2)n3C)cc1OC	none (no result: SARS PLP yeast, LASV entry inh, MARV entry inh, FMDV inh, HCV inhibitor)
CCOC(=O)C1CCN(c2c(C(=O)c3ccc(C)cc3)cnc3ccc(F)cc23)CC1	FMDV inh inconclusive (no result: SARS PLP yeast, LASV entry inh, HCV inhibitor)
O=C1CN(C(=O)Cn2ncc(Cl)c(Cl)c2=O)c2ccccc2N1	LASV entry inh inconclusive, MARV entry inh inconclusive, FMDV inh inconclusive, HCV inhibitor 5.62µM, HCMV inh -94.9
Cc1ccc(S(=O)(=O)N2CCC(=O)N(C(COCc3ccc(C(F)(F)F)cc3)C(C)C)CC2)cc1 (centres undefined)	LASV entry inh 13µM, MARV entry inh inconclusive, FMDV inh inconclusive (no result: HCMV inh)
CCn1nc(C(=O)Nc2ccccc2N2CCCC2)c2ccccc2c1=O	LASV entry inh inconclusive, MARV entry inh inconclusive, FMDV inh inconclusive, HCV inhibitor 10µM
CN1c2ccccc2C2(C)CCCC3=Cc4cccc([N+](=O)[O-])c4OC312 (centres undefined)	FMDV inh inconclusive, HCMV inh inconclusive
Nc1nc2nn(-c3ccccc3)nc2c(=O)[nH]1	none (no result: LASV entry inh, MARV entry inh)
O=C(CN1CCCCC1)NCC(=O)Nc1ccc(Br)cc1C(=O)c1ccccc1	LASV entry inh inconclusive, MARV entry inh inconclusive, HCV inhibitor 11µM
O=C(CCCn1c(=O)c2cccn2c2ccccc21)NCCc1ccc(Cl)cc1	LASV entry inh inconclusive (no result: SARS PLP yeast, MARV entry inh, HCV inhibitor)
CC(=O)N1c2ccc(S(=O)(=O)Nc3ccc(Cl)cc3C)cc2CC1C (centres undefined)	HCMV inh inconclusive (no result: SARS PLP yeast, MARV entry inh, HCV inhibitor)
COc1cccc(S(=O)(=O)c2nc(C)c3c(n2)CCC3)c1	FMDV inh 13µM, HCMV inh -81 (no result: LASV entry inh, MARV entry inh)
Cc1cc(NC(=O)CSc2nc3ccccc3c(=O)n2C2CCCC2)no1	LASV entry inh inconclusive, MARV entry inh inconclusive, HCMV inh -62
Cc1cc(=O)oc2cc(OC(=O)c3cncc(Br)c3)ccc12	HCMV inh -103
S=C(NCCCc1ccccc1)Nc1ccccc1Cl	HCMV inh -60
Cc1ccccc1C1c2[nH]c3ccccc3c2C[C@H]2C(=O)N(c3ccccc3C(=O)NCCN3CCOCC3)C(=O)N12 (some centres undefined)	HCV inhibitor inconclusive (no result: LASV entry inh, MARV entry inh)
O=C(CSc1nccc(=O)[nH]1)N1N=C2/C(=C/c3ccco3)CCCC2C1c1ccco1 (centres undefined)	none
COc1cccc(OCCNc2cc(N3CCOCC3)ccc2[N+](=O)[O-])c1	HCV inhibitor 14µM
O=C(Nc1cccc(C(=O)Nc2cccc(Br)c2)c1)c1ccccc1	HCV inhibitor 14µM (no result: LASV entry inh, MARV entry inh)
COc1ccc(S(=O)(=O)NCc2ccncc2)cc1NC(=O)c1ccc(Cl)cc1	LASV entry inh inconclusive, MARV entry inh inconclusive, HCV inhibitor inconclusive, HCMV inh -63
CCN(CC)S(=O)(=O)c1cc(NC(=O)NCCCl)ccc1C	LASV entry inh inconclusive
Cc1ccc(OCC(=O)Nc2ccc3c(c2)OCCO3)cc1C	LASV entry inh inconclusive, MARV entry inh inconclusive, HCMV inh -63
C=CCNC(=O)c1onc(CSc2ccc(F)c(F)c2)c1C(=O)NCC=C	HCMV inh -66 (no result: SARS PLP yeast, LASV entry inh, MARV entry inh)
Cc1sc(NC(=O)COc2ccccc2)c(C#N)c1C	MARV entry inh inconclusive
CCN(CC)C(=O)CSc1nc2ccccc2c(=O)n1CC1CCCCC1	LASV entry inh inconclusive, MARV entry inh inconclusive, HCV inhibitor inconclusive, HCMV inh inconclusive
Cc1cccc(OCC(=O)NNc2c3ccccc3nc3ccccc23)c1	LASV entry inh inconclusive, MARV entry inh inconclusive, FMDV inh inconclusive, HCV inhibitor 1µM, HCMV inh -97
COc1ccccc1Cn1c(=O)c2ccccc2n2c(Sc3ncnc4sccc34)nnc12	LASV entry inh inconclusive, MARV entry inh inconclusive, FMDV inh inconclusive, HCV inhibitor 10µM, HCMV inh inconclusive
O=C(C1CCC1)N1CCc2cc(S(=O)(=O)Nc3ccc4c(c3)OCCO4)ccc21	HCV inhibitor inconclusive, HCMV inh -81.5
c1ccc(Nc2ncnc3sccc23)cc1	HCMV inh -61
O=C(Nc1cccc(C(=O)Nc2cc(C(=O)Nc3ccc([S+](=O)([O-])[O-])c4cc([S+](=O)([O-])[O-])cc(SOOO)c34)ccc2F)c1)Nc1cccc(C(=O)Nc2cc(C(=O)Nc3ccc([S+](=O)([O-])[O-])c4cc([S+](=O)([O-])[O-])cc([S+](=O)([O-])[O-])c34)ccc2F)c1	none (no result: SARS PLP yeast, LASV entry inh, MARV entry inh, HCV inhibitor, HCMV inh)
COc1ccc(OC)c(NC(=O)C2CCCN(S(=O)(=O)c3ccc4[nH]c(=O)ccc4c3)C2)c1 (centres undefined)	HCMV inh inconclusive (no result: SARS PLP yeast, MARV entry inh, HCV inhibitor)
CC(=O)Nc1nc(-c2cccs2)cs1	none
COc1ccc(NC(=O)Nc2c[nH]c(=O)[nH]c2=O)c(OC)c1	none (no result: SARS PLP yeast, MARV entry inh, HCV inhibitor)
CS(=O)(=O)N(Cc1ccco1)CC(O)Cn1cc(C=O)c2ccccc21 (centres undefined)	SARS PLP yeast 10µM, FMDV inh inconclusive
CC(C)c1ccc(N2C(=O)CSC23C(=O)N(C)c2ccccc23)cc1 (centres undefined)	none (no result: SARS PLP yeast, MARV entry inh, HCV inhibitor)
CCOc1cc(/C=C/C(=O)c2ccc(O)cc2)ccc1OCC(=O)N(C)C	LASV entry inh inconclusive, FMDV inh inconclusive, HCV inhibitor inconclusive, HCMV inh inconclusive
CN1c2ccccc2C2(C)CCCC3=Cc4cc([N+](=O)[O-])cc([N+](=O)[O-])c4OC312 (centres undefined)	MARV entry inh inconclusive, FMDV inh inconclusive, HCMV inh -60
